# According to PubChem BioAssay (NCI):
# The panel holds about 83,000 compounds, 20% with a hit somewhere; the sample as a whole holds those more often.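 Plates (96-well) were seeded with cells, treated with compound at one concentration, and incubated for 48 hours before percent growth was determined.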 A number with no mark means an inactive call. Active and inactive are the calls of the source.
# Test system: OVCAR-3 ovarian
# Assay: NCI-60 one-dose screen, 48 h (100 = growth as untreated, 0 = no growth, -100 = all killed)
# Conditions: 10 µM unless noted
# Description: Growth inhibition of the OVCAR-3 human tumor cell line is measured as a screen for anti-cancer activity. Cells are grown in 96 well plates and exposed to the test compound for 48 hours. Compounds are tested at a single concentration, which is 10^-5 M for most compounds. The reported endpoint is percent growth (GI% or GIPRCNT), where numbers from 0 - 100% represent growth inhibition, and numbers from -100% - 0 represent cell death. For example, a value of 40 represents 60% growth inhibition. A value of 0 means no net growth occurred over the course of the experiment. A value of -40 indicates 40% of cells at the beginning of the experiment died by the end of the experiment. A value of -100 means all cells are dead at the end of the experiment.
# NCI-60 Human Tumor Cell Lines Screen was performed using the standard one-dose NCI protocol, which is described in more detail at https://dtp.cancer.gov/discovery_development/nci-60/default.htm.
# Compounds with GIPRCNT values below 10 were considered active. Activity score was based on GIPRCNT using the following formula: […]
# Score is 0 for GIPRCNT values of 100 or above, 50 for GIPRCNT values of 0, and 100 for GIPRCNT values of -100.
row,Compound,growth
1,CC(C)C/C(=N\NC(=O)c1ccncc1)c1cc(Cl)ccc1O,11.1%
2,O=C1Cc2cc(CCN3CCN(CCOCCO)CC3)c(Cl)cc2N1Cc1ccc(-c2ccccc2-c2nn[nH]n2)cc1,94.5%
3,COc1cc(/C=C2\COc3ccc(O)c(O)c3C2=O)cc(OC)c1,-32.3% (active)
4,Clc1ccc(-c2nc(-c3cccs3)no2)c(Cl)c1,99.2%
5,Cc1c(C(N)=O)sc2nc(SCC(=O)Nc3ccc(Cl)cc3)n(-c3ccccc3)c(=O)c12,131%
6,COc1ccc(/C=N/NC(=O)c2ccc(S(C)(=O)=O)cc2)cc1OC,108%
7,O=C(/C(=C/c1cccc([N+](=O)[O-])c1)c1ccccc1)c1ccccc1,23.4%
8,O=C(/C(=C/c1ccc([N+](=O)[O-])cc1)c1ccccc1)c1ccccc1,16.4%
9,Cc1ccc(C=C2C(Cl)=C(Cl)C(Cl)=C2Cl)cc1,-85.1% (active)
10,Nc1cc(Cl)c(S(N)(=O)=O)cc1S(N)(=O)=O,137%
11,COc1ccc(C(=O)COc2cccc(/C=C3\Oc4ccc5ccccc5c4C3=O)c2)cc1,72.4%
12,O=C(C(=O)N1CCOCC1)c1ccc(OC2OC(CO)C(O)C(O)C2O)cc1 (stereo not given),110%
13,Clc1cccc(Cc2cn3cc(-c4ccccc4)nc3s2)c1,73.6%
14,COc1ccc(C(=O)/C=C/c2c(Cl)nc3c(c(C)nn3-c3ccccc3)c2-c2ccc(Br)cc2)cc1,115%
15,CC(=O)O[C@H]1C(=O)[C@@]2(C)C([C@H](OC(=O)c3ccccc3)[C@]3(O)C[C@H](OC(=O)[C@H](O)[C@@H](NC(=O)c4ccccc4)c4ccccc4)C(C)=C1C3(C)C)[C@]1(OC(C)=O)CO[C@@H]1C[C@@H]2O (stereo not given in full),-9.4% (active)
16,COc1cc2cn3c4ccc(O)cc4nc(N)c3c2cc1OC,1.25% (active)
17,Cc1ccc(NC(=O)COC(=O)c2ccc(S(=O)(=O)N3CCCCCC3)cc2)cc1,106%
18,COc1ccc(/C(=C2\O[C@@H]([C@H](O)CO)[C@H]3OC(C)(C)O[C@@H]23)c2cc(OC)c(OC)c(OC)c2)cc1O,97.4%
19,Cc1nc2cc(NC(=O)CN3CCN(CCN4C(=O)c5cccc6cccc(c56)C4=O)CC3)ccc2s1,74.3%
20,CCOC(=O)C1C(=O)OC2CCCCC21 (stereo not given),126%

row,Compound,growth
1,COc1cccc(C2C(C#N)=C(N)Oc3cc(OC)ccc32)c1 (stereo not given),-28.9% (active)
2,COc1ccc(OC)c(/C=C/c2nc(=S)n(-c3ccc(Cl)cc3)[nH]2)c1,29.4%
3,CCCOc1ccc2c(c1)CC[C@@H]1[C@@H]2CC[C@@]2(C)[C@H]1CC[C@]2(C)O,104%
4,COc1ccc2[nH]c(-c3ccccc3)cc2c1,101%
5,Cc1ccsc1/C=C/C1=NCCCN1C,108%
6,CCCCC(C#N)C(N)=O (stereo not given),108%
7,C/C(=C\CCc1ccsc1)CC/C=C(\C)CCCN1CCN(CCO)CC1,64.6%
8,CCCCSc1cc(C)nc(N)n1,103%
9,O=[P@@]1(c2ccccc2)O[C@H](COCc2ccccc2)[C@@H](OCc2ccccc2)[C@H](OCc2ccccc2)[C@H]1NCc1ccccc1,18.6%
10,O=C1/C(=C/c2ccc3cccc(Cl)c3n2)SC(=S)N1CCc1ccc(O)cc1,75.7%
11,CCCCCCCCCCSc1ncnc2nc[nH]c12,71.1%
12,Cc1nnc(Nc2ccc(NC(=O)Nc3ccc(Cl)cc3)cc2)c2ccccc12,44.4%
13,O=C(Nc1ccc(C2=NCCCN2)cc1)Nc1ccc(C2=NCCCN2)cc1,99.4%
14,N#Cc1ccc(NC(=O)Nc2ccc(Oc3ccc(NC(=O)Nc4ccc(C#N)cc4)cc3)cc2)cc1,11.1%
15,Cc1nc2c(O)cccc2cc1CO,112%
16,NC(=O)c1ncn([C@@H]2O[C@H](CO)[C@@H](O)[C@H]2O)n1,103%
17,O=c1[nH]c(=O)n(C2CC(O)C(CO)O2)cc1C(F)(F)F (stereo not given),69.7%
18,CCOc1cc(-c2ccc[nH]2)[nH]c1/C=C1\N=C(C)C(C(=O)OC)=C1C,-89.2% (active)
19,N#CCCN(CCO)c1ccccc1,105%
20,CCCCCCCCCCC[C@@H](C[C@H]1OC(=O)[C@H]1CCCCCC)OC(=O)[C@@H](CC(C)C)NC=O,69%
